Positions count from the first letter of the chain named.
Legend:
Test in all cases: PBM; 200 nM protein, PBS
Details in all cases: dsDNA, one strand shown
[1] = biological target: HOXB4 (Homo sapiens, UniProt P17483 148-234)
[2] = biological target: T1, SIX6 (Homo sapiens, UniProt O95475 114-200, L167I)
T1 sequence: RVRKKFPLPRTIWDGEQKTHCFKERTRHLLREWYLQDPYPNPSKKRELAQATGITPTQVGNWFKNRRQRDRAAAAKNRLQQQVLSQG

[3] = biological target: T2, SIX6 (Homo sapiens, UniProt O95475 114-200, L143V)
T2 sequence: T1 sequence with L30V, I54L

[4] = biological target: T3, SIX6 (Homo sapiens, UniProt O95475 114-200, H141N)
T3 sequence: T1 sequence with H28N, I54L

[5] = biological target: T4, SIX6 (Homo sapiens, UniProt O95475 114-200, T165P)
T4 sequence: T1 sequence with T52P, I54L

[6] = biological target: T5, SIX6 (Homo sapiens, UniProt O95475 114-200, L167M)
T5 sequence: T1 sequence with I54M

[7] = biological target: T6, SIX6 (Homo sapiens, UniProt O95475 114-200, L143M)
T6 sequence: T1 sequence with L30M, I54L

[8] = biological target: T7, SIX6 (Homo sapiens, UniProt O95475 114-200, L143I)
T7 sequence: T1 sequence with L30I, I54L

[9] = biological target: T8, SIX6 (Homo sapiens, UniProt O95475 114-200, T165G)
T8 sequence: T1 sequence with T52G, I54L

[10] = biological target: T9, SIX6 (Homo sapiens, UniProt O95475 114-200, T139Q)
T9 sequence: T1 sequence with T26Q, I54L

[11] = biological target: HOXB4 (Homo sapiens, UniProt P17483 148-234, V174I)
HOXB4 (Homo sapiens, UniProt P17483 148-234, V174I), sequence (P17483 148-234 V174I): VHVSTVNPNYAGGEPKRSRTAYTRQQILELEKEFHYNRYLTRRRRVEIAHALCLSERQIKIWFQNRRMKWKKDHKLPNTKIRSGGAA

[12] = biological target: ALX1 (Homo sapiens, UniProt Q15699 118-204, L144V)
ALX1 (Homo sapiens, UniProt Q15699 118-204, L144V), sequence (Q15699 118-204 L144V): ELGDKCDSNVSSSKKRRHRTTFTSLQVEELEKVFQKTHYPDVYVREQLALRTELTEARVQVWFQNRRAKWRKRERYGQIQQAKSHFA

[13] = biological target: T10, SIX6 (Homo sapiens, UniProt O95475 114-200, T165A)
T10 sequence: T1 sequence with T52A, I54L

[14] = biological target: ALX1 (Homo sapiens, UniProt Q15699 118-204, L144R)
ALX1 (Homo sapiens, UniProt Q15699 118-204, L144R), sequence (Q15699 118-204 L144R): as the sequence (Q15699 118-204 L144V) above, with V27R counted along it

[15] = biological target: T11, SIX6 (Homo sapiens, UniProt O95475 114-200, L167V)
T11 sequence: T1 sequence with I54V

[16] = biological target: T12, SIX6 (Homo sapiens, UniProt O95475 114-200)
T12 sequence: T1 sequence with I54L

[17] = biological target: T13, SIX6 (Homo sapiens, UniProt O95475 114-200, T165I)
T13 sequence: T1 sequence with T52I, I54L

[18] = biological target: ALX1 (Homo sapiens, UniProt Q15699 118-204)
ALX1 (Homo sapiens, UniProt Q15699 118-204), sequence (Q15699 118-204): as the sequence (Q15699 118-204 L144V) above, with V27L counted along it

[19] = biological target: T14, VENTX (Homo sapiens, UniProt O95231 78-163, R121Q)
T14 sequence: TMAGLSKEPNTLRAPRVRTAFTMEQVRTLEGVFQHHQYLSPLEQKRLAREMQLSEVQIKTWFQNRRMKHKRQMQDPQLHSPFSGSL

[20] = biological target: HOXA4 (Homo sapiens, UniProt Q00056 201-287, W262R)
HOXA4 (Homo sapiens, UniProt Q00056 201-287, W262R), sequence (Q00056 201-287 W262R): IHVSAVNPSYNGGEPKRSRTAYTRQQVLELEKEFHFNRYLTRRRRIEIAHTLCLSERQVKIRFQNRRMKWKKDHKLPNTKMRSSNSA

[21] = biological target: T15, VENTX (Homo sapiens, UniProt O95231 78-163)
T15 sequence: T14 sequence with Q44R

[22] = biological target: T16, VENTX (Homo sapiens, UniProt O95231 78-163, Y115F)
T16 sequence: T14 sequence with Y38F, Q44R

[23] = biological target: HOXA2 (Homo sapiens, UniProt O43364 129-215, R185T)
HOXA2 (Homo sapiens, UniProt O43364 129-215, R185T), sequence (O43364 129-215 R185T): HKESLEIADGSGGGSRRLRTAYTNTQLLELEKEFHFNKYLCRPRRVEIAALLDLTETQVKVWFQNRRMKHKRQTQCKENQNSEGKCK

[24] = biological target: HOXA4 (Homo sapiens, UniProt Q00056 201-287, R217L)
HOXA4 (Homo sapiens, UniProt Q00056 201-287, R217L), sequence (Q00056 201-287 R217L): as the sequence (Q00056 201-287 W262R) above, with R17L, R62W counted along it

[25] = biological target: HOXA2 (Homo sapiens, UniProt O43364 129-215, R185K)
HOXA2 (Homo sapiens, UniProt O43364 129-215, R185K), sequence (O43364 129-215 R185K): as the sequence (O43364 129-215 R185T) above, with T57K counted along it

[26] = biological target: HOXA4 (Homo sapiens, UniProt Q00056 201-287)
HOXA4 (Homo sapiens, UniProt Q00056 201-287), sequence (Q00056 201-287): as the sequence (Q00056 201-287 W262R) above, with R62W counted along it

[27] = biological target: PROP1 (Homo sapiens, UniProt O75360 56-141)
PROP1 (Homo sapiens, UniProt O75360 56-141), sequence (O75360 56-141): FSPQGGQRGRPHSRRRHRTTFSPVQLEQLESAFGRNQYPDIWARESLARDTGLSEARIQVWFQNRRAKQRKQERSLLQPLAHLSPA

[28] = biological target: PROP1 (Homo sapiens, UniProt O75360 56-141, R99H)
PROP1 (Homo sapiens, UniProt O75360 56-141, R99H), sequence (O75360 56-141 R99H): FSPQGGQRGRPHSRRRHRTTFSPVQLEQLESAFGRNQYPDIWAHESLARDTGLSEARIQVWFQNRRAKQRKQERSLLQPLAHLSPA

[29] = biological target: VAX1 (Homo sapiens, UniProt Q5SQQ9 86-172)
VAX1 (Homo sapiens, UniProt Q5SQQ9 86-172), sequence (Q5SQQ9 86-172): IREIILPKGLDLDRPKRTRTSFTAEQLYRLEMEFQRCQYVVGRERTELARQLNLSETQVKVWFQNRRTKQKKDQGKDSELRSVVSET

[30] = biological target: PROP1 (Homo sapiens, UniProt O75360 56-141, F88S)
PROP1 (Homo sapiens, UniProt O75360 56-141, F88S), sequence (O75360 56-141 F88S): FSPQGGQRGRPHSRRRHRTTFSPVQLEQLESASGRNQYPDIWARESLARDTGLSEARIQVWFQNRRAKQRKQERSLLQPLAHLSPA

[31] = biological target: VAX1 (Homo sapiens, UniProt Q5SQQ9 86-172, T142I)
VAX1 (Homo sapiens, UniProt Q5SQQ9 86-172, T142I), sequence (Q5SQQ9 86-172 T142I): as the sequence (Q5SQQ9 86-172) above, with T57I counted along it

[32] = biological target: HOXA2 (Homo sapiens, UniProt O43364 129-215, Y150S)
HOXA2 (Homo sapiens, UniProt O43364 129-215, Y150S), sequence (O43364 129-215 Y150S): as the sequence (O43364 129-215 R185T) above, with Y22S, T57R counted along it

[33] = biological target: HOXA4 (Homo sapiens, UniProt Q00056 201-287, W262F)
HOXA4 (Homo sapiens, UniProt Q00056 201-287, W262F), sequence (Q00056 201-287 W262F): as the sequence (Q00056 201-287 W262R) above, with R62F counted along it

[34] = biological target: HOXA2 (Homo sapiens, UniProt O43364 129-215)
HOXA2 (Homo sapiens, UniProt O43364 129-215), sequence (O43364 129-215): as the sequence (O43364 129-215 R185T) above, with T57R counted along it

[35] = biological target: VAX1 (Homo sapiens, UniProt Q5SQQ9 86-172, K157R)
VAX1 (Homo sapiens, UniProt Q5SQQ9 86-172, K157R), sequence (Q5SQQ9 86-172 K157R): as the sequence (Q5SQQ9 86-172) above, with K72R counted along it

[36] = biological target: MSX2 (Homo sapiens, UniProt P35548 130-214, R199I)
MSX2 (Homo sapiens, UniProt P35548 130-214, R199I), sequence (P35548 130-214 R199I): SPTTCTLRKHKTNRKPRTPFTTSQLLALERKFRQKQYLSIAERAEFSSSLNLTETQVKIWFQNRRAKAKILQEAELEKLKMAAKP

[37] = biological target: MSX2 (Homo sapiens, UniProt P35548 130-214)
MSX2 (Homo sapiens, UniProt P35548 130-214), sequence (P35548 130-214): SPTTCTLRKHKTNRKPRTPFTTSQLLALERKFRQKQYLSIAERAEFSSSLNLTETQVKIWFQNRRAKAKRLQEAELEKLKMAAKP

[38] = biological target: MSX2 (Homo sapiens, UniProt P35548 130-214, F161Y)
MSX2 (Homo sapiens, UniProt P35548 130-214, F161Y), sequence (P35548 130-214 F161Y): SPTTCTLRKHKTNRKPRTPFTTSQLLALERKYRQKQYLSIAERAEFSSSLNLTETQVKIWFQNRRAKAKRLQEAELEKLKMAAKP

HOXB4 (Homo sapiens, UniProt P17483 148-234), sequence (P17483 148-234): as the sequence (P17483 148-234 V174I) above, with I27V counted along it

Sequence: GCGCAGCC
- binding signal [1]: 7.53 upbm affinity estimate (log intensity, higher = more binding, comparable within an allelic series)
- binding signal [2]: 8.75 upbm affinity estimate (log intensity, higher = more binding, comparable within an allelic series)
- binding signal [3]: 8.82 upbm affinity estimate (log intensity, higher = more binding, comparable within an allelic series)
- binding signal [4]: 8.75 upbm affinity estimate (log intensity, higher = more binding, comparable within an allelic series)
- binding signal [5]: 8.87 upbm affinity estimate (log intensity, higher = more binding, comparable within an allelic series)
- binding signal [6]: 8.77 upbm affinity estimate (log intensity, higher = more binding, comparable within an allelic series)
- binding signal [7]: 8.72 upbm affinity estimate (log intensity, higher = more binding, comparable within an allelic series)
- binding signal [8]: 8.74 upbm affinity estimate (log intensity, higher = more binding, comparable within an allelic series)
- binding signal [9]: 8.7 upbm affinity estimate (log intensity, higher = more binding, comparable within an allelic series)
- binding signal [10]: 8.82 upbm affinity estimate (log intensity, higher = more binding, comparable within an allelic series)
- binding signal [11]: 7.57 upbm affinity estimate (log intensity, higher = more binding, comparable within an allelic series)
- binding signal [12]: 6.42 upbm affinity estimate (log intensity, higher = more binding, comparable within an allelic series)
- binding signal [13]: 8.78 upbm affinity estimate (log intensity, higher = more binding, comparable within an allelic series)
- binding signal [14]: 6.45 upbm affinity estimate (log intensity, higher = more binding, comparable within an allelic series)
- binding signal [15]: 8.72 upbm affinity estimate (log intensity, higher = more binding, comparable within an allelic series)
- binding signal [16]: 8.73 upbm affinity estimate (log intensity, higher = more binding, comparable within an allelic series)
- binding signal [17]: 8.7 upbm affinity estimate (log intensity, higher = more binding, comparable within an allelic series)
- binding signal [18]: 6.41 upbm affinity estimate (log intensity, higher = more binding, comparable within an allelic series)

Sequence: ACTAATGG
- binding signal [1]: 12.9 upbm affinity estimate (log intensity, higher = more binding, comparable within an allelic series)
- binding signal [19]: 12.2 upbm affinity estimate (log intensity, higher = more binding, comparable within an allelic series)
- binding signal [20]: 10.5 upbm affinity estimate (log intensity, higher = more binding, comparable within an allelic series)
- binding signal [21]: 12.8 upbm affinity estimate (log intensity, higher = more binding, comparable within an allelic series)
- binding signal [22]: 11.9 upbm affinity estimate (log intensity, higher = more binding, comparable within an allelic series)
- binding signal [23]: 12.2 upbm affinity estimate (log intensity, higher = more binding, comparable within an allelic series)
- binding signal [24]: 11.5 upbm affinity estimate (log intensity, higher = more binding, comparable within an allelic series)
- binding signal [11]: 13.5 upbm affinity estimate (log intensity, higher = more binding, comparable within an allelic series)
- binding signal [25]: 13 upbm affinity estimate (log intensity, higher = more binding, comparable within an allelic series)
- binding signal [26]: 13.5 upbm affinity estimate (log intensity, higher = more binding, comparable within an allelic series)
- binding signal [27]: 9.71 upbm affinity estimate (log intensity, higher = more binding, comparable within an allelic series)
- binding signal [28]: 9.39 upbm affinity estimate (log intensity, higher = more binding, comparable within an allelic series)
- binding signal [29]: 12.7 upbm affinity estimate (log intensity, higher = more binding, comparable within an allelic series)
- binding signal [30]: 7.3 upbm affinity estimate (log intensity, higher = more binding, comparable within an allelic series)
- binding signal [31]: 12.1 upbm affinity estimate (log intensity, higher = more binding, comparable within an allelic series)
- binding signal [32]: 10.8 upbm affinity estimate (log intensity, higher = more binding, comparable within an allelic series)
- binding signal [33]: 11.3 upbm affinity estimate (log intensity, higher = more binding, comparable within an allelic series)
- binding signal [34]: 12.1 upbm affinity estimate (log intensity, higher = more binding, comparable within an allelic series)
- binding signal [35]: 12.3 upbm affinity estimate (log intensity, higher = more binding, comparable within an allelic series)

Sequence: GCCGCCGC
- binding signal [1]: 7.18 upbm affinity estimate (log intensity, higher = more binding, comparable within an allelic series)
- binding signal [19]: 7.93 upbm affinity estimate (log intensity, higher = more binding, comparable within an allelic series)
- binding signal [20]: 9.6 upbm affinity estimate (log intensity, higher = more binding, comparable within an allelic series)
- binding signal [21]: 7.88 upbm affinity estimate (log intensity, higher = more binding, comparable within an allelic series)
- binding signal [22]: 7.83 upbm affinity estimate (log intensity, higher = more binding, comparable within an allelic series)
- binding signal [23]: 6.96 upbm affinity estimate (log intensity, higher = more binding, comparable within an allelic series)
- binding signal [24]: 9.61 upbm affinity estimate (log intensity, higher = more binding, comparable within an allelic series)
- binding signal [11]: 7.39 upbm affinity estimate (log intensity, higher = more binding, comparable within an allelic series)
- binding signal [36]: 9.4 upbm affinity estimate (log intensity, higher = more binding, comparable within an allelic series)
- binding signal [25]: 9.77 upbm affinity estimate (log intensity, higher = more binding, comparable within an allelic series)
- binding signal [26]: 9.67 upbm affinity estimate (log intensity, higher = more binding, comparable within an allelic series)
- binding signal [37]: 9.37 upbm affinity estimate (log intensity, higher = more binding, comparable within an allelic series)
- binding signal [38]: 9.42 upbm affinity estimate (log intensity, higher = more binding, comparable within an allelic series)
- binding signal [32]: 10.3 upbm affinity estimate (log intensity, higher = more binding, comparable within an allelic series)
- binding signal [33]: 9.69 upbm affinity estimate (log intensity, higher = more binding, comparable within an allelic series)
- binding signal [34]: 6.9 upbm affinity estimate (log intensity, higher = more binding, comparable within an allelic series)

From publication PMC11006913
